The entries come from a sample that favours hits as a whole.
Pf Dd2 growth = qHTS Primary assay for Inhibitors of Plasmodium falciparum Dd2 growth in vitro; AID 1347417, 2020; 120,000 compounds, 4.3% hits; P. falciparum Dd2 growth, SYBR Green, 72 h; Potency, µM (highest dose often 28.9 µM), actives largely listed as inhibitors; active = well fitted inhibition curve with a large enough effect; note: nearly all actives have a fitted effect of over 65% in size
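Readout: SYBR Green fluorescence, 485 nm excitation, 535 nm emission, after ~16 h lysis at 37C. Before that, Dd2-infected red cells (2.5% hematocrit) grew 72 h with compound, 29 uM top final concentration.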
Each line names hits and unclear results; the compound was inactive in the other large screens.

O=C(c1nccc2ccccc12)N1CCC2(CC1)NCCc1c2[nH]c2ccccc12	Pf Dd2 growth 4µM
Cc1ccc(-c2ccc(C=O)cc2)cc1Cl	none
Cc1noc([C@@H](C)NC(=O)C2CCCCC2)c1C(=O)O	none
CCOC(=O)CCNC(=O)N1CCC[C@H](n2c(=O)n(CC3CC3)c3cccnc32)C1	none
CCCCc1cn(CC2CCN(C(=O)c3ccco3)CC2)nn1	none
CCCN(Cc1ccncc1)C(=O)c1cnc(-c2ccccn2)[nH]c1=O	Pf Dd2 growth 13µM
Cc1ccc(-c2cc3c(=O)n(CCNC(=O)c4ccc(N(C)C)cc4)ccn3n2)c(C)c1	Pf Dd2 growth 10µM
Cc1nc2c(c(-c3ccc(O)cc3)n1)CN(Cc1ccc(C(F)(F)F)cc1)CC2	none
Cn1cc(CN2CCN(C(=O)c3c[nH]c4ccccc34)CC2)ccc1=O	none
CN(C)C(=O)c1cc(-c2cnccc2Cl)c2cccn2n1	none
O=C1N(C2CCCCC2)C[C@H]2CN(Cc3cccc(OC(F)(F)F)c3)CCN12	none
COc1ccc(N2CCN(CC(O)COc3ccc(C)c(C)c3)CC2)cc1 (centres undefined)	none
Cc1ccc2nc(Cl)c3cc(C(=O)NCCCN(C)Cc4ccccc4)sc3c2c1	Pf Dd2 growth 7.9µM
CCN(CC)CCNC(=O)c1ccc(-n2c(-c3ccccc3)cc3c2CCCC3)cc1	Pf Dd2 growth 7.9µM
COc1cc(OC)cc(-c2cc3nc(C)c(CCC(=O)Nc4ccc(C(C)=O)cc4)c(C)n3n2)c1	none
Cc1cccc(NC(=O)c2sc3nc4c(cc3c2N)CN(C(C)C)CC4)c1	Pf Dd2 growth 11.2µM
COCCOC1CCOC2(CCN(C(=O)COc3ccccc3)CC2)C1 (centres undefined)	Pf Dd2 growth 11µM
O=[S+]1([O-])NCC2(CCN(Cc3ccccc3)C2)Nc2ccccc21 (centres undefined)	none
O=C1NC(=NC2CCCCC2)C2(CCN(Cc3ccc(F)cc3)C2)N1c1cc(F)cc(F)c1 (centres undefined)	Pf Dd2 growth 1.8µM
CN(C)c1nc2c(c(=O)[nH]1)CCN(CCc1ccccc1)CC2	none
O=C1NCCCCCCN(C(=O)c2ccsc2)[C@H]2CCCC[C@@H]12	none
CCn1ccnc1CN1CC[C@H](N2CCN(C)CC2)[C@H](CCC(=O)O)C1	none
Cc1noc(C)c1S(=O)(=O)N1CCOC[C@H](Oc2ccc(C(F)(F)F)cc2)C1	none
COCc1cc(C[C@@H]2C[C@H](NC3CCN(C(C)=O)CC3)C2(C)C)no1	none
O=C1CC(c2ccccc2)N(C(=O)C2CC2)CCCN(C(=O)c2c[nH]c3ccccc23)CCN1 (centres undefined)	none
COc1ccc(-c2nc3c(c(-c4ccccc4)n2)CN([S+](=O)([O-])c2c(C)noc2C)CC3)cc1	none
COC[C@@H]1CN(c2cnccn2)C[C@H]1C(=O)NCC1CC1	none
O=C([C@@H]1C[C@H](Oc2cccnc2)CN1C(=O)COc1ccccc1)N1CCCC1	none
O=C(c1ccc(OC2CCN(C(=O)c3cccc(F)c3)CC2)nc1)N1CCOCC1	none
Cn1cc(C(=O)N2CCC(c3noc(-c4ccccc4)n3)C2)cn1 (centres undefined)	none
CCNc1ccc(-c2nc(-c3ccccn3)no2)cc1[N+](=O)[O-]	none
CN(Cc1cccnc1)C1CCCc2ccccc21 (centres undefined)	Pf Dd2 growth 5µM
CC(C)c1ccc(NC(=O)C2CCN(C(=O)c3ccc(F)cc3)CC2)cc1	none
COc1cccc(C2NC(=O)c3n[nH]c(-c4cccs4)c32)c1 (centres undefined)	none
COCC1CN(C)CC12CCN(Cc1ccc(F)cc1F)CC2 (centres undefined)	none
CCn1nccc1C(=O)N1CCCN(C)c2ccccc21	none
O=C(NC1CCCC1)c1cn(C2CCN(C(=O)c3cccnc3)CC2)nn1	none
CN(Cc1ccccc1)Cc1cc(C[C@@H]2CC[C@H](O)[C@@H](CNCc3ccccc3)O2)no1	Pf Dd2 growth 1.78µM
O=C1c2c(nc(COc3ccccc3)n2Cc2ccccc2)NCCN1Cc1ccccc1	none
CS(=O)(=O)N1CCCN(C(=O)c2ccncc2)CCNC(=O)CC1c1ccccc1 (centres undefined)	none
O=C(c1ccc(F)cc1Cl)N1CCN(C(=O)c2nnn3c2COC(c2ccccc2)C3)CC1 (centres undefined)	none
N#Cc1ccccc1CN1CCNc2nc(CN3CCN(CCO)CC3)n(Cc3ccccc3)c2C1=O	none
Cc1oc2ccn(Cc3cccc(F)c3)c(=O)c2c1C(=O)NCc1ccccc1	none
CCCCCC(=O)Nc1nc2c(s1)C[C@@H]1[C@](C)(CO)[C@H](O)CC[C@@]1(C)[C@@H]2CC(=O)NC1CCCCC1	none
Cc1nc(C)c(C(=O)N2CC[C@H]3C(=O)NCCCCCCN(Cc4ccncc4)[C@@H]3C2)s1	none
CN(C)c1ccc(-c2ccnc(N[C@H]3CO[C@H]4[C@@H]3OC[C@H]4OC(=O)NCc3ccccc3)n2)cc1	none
O=C1Nc2ccccc2CN(C/C=C/c2ccccc2)C12CCNC2 (centres undefined)	Pf Dd2 growth 11µM
CC(C)C[C@@H]1N[C@H](C(=O)NC2CCC2)Cc2cn(Cc3ccccn3)c3cccc1c23	Pf Dd2 growth 11µM
CC(C)Cn1nc2n(c1=O)CCN(S(=O)(=O)c1cccc3cccnc13)CC2	none
CN(CC(O)COc1cccc(CNCCOc2ccccc2)c1)C1CCCCC1 (centres undefined)	Pf Dd2 growth 4.5µM
COC[C@@H]1CN(C(=O)COc2ccc(F)cc2)C[C@H]1c1nc(C)no1	none
CC(C)N1C[C@H](O)C[C@H]1c1nnc2n1CCN(C(=O)c1nccn1C)CC2	none
COc1ccc2c(C)c(C(=O)N3CCC(c4nc(C(C)C)no4)CC3)oc2c1	none
CCSc1ncc(Cl)c(C(=O)Nc2cccc(Cl)c2)n1	none
COc1ccc(CN2CCc3oc(C)c(C(=O)N4CCOCC4)c3C2)cc1	none
O=C(NC1CCN(C(=O)N2CC3CC(C2)[C@H]2CCCC(=O)N2C3)CC1)C1CCCC1 (some centres undefined)	none
O=C(c1cc(F)ccc1Cl)N1CCC(Cc2nc(-c3ccccc3)no2)CC1	none
COCCN1CCCCCC(O)c2cc(C(=O)NC3CCC3)ccc21 (centres undefined)	none
COc1ccnc(N2CC[C@H](c3nnc(-c4ccc(N(C)C)cc4)o3)C2)n1	none
CCC(=O)C1=C(c2ccc(OC)c(OC)c2)N(C(=O)CC)n2c(nnc2-c2ccc(C)cc2)S1	none
COc1cccc(C(=O)N2CCN(c3cc(C(F)(F)F)nc(C)n3)CC2)c1OC	none
COc1ccc(-c2nn(C)c3sc(C(=O)NCCN(C)C)cc23)cc1OC	none
CCC(C)NC(=O)Cn1nc(C)c2sc(-c3ccccc3)nc2c1=O (centres undefined)	none
Cc1cc(C(F)(F)F)nn1CC(=O)N1CC[C@H](CO)[C@H](NC(=O)C2CC2)C1	none
COc1cc(-c2noc(CN3CCN(c4cccc(Cl)c4)CC3)n2)cc(OC)c1OC	none
O=C1CCC2(CNC(=O)c3cnccn3)CCCC=C2N1 (centres undefined)	none
Cc1ccc(-n2nc(C(=O)NCCc3cccc(C)c3)c3c4ccccc4n(C)c3c2=O)cc1	none
O=C(NCCc1c[nH]c2ccc(F)cc12)C1CC(=O)N(c2n[nH]c3ccccc23)C1 (centres undefined)	none
Cn1cccc1C(=O)NC[C@H]1O[C@@H](CO)[C@@H](O)[C@H]1N1CCOCC1	none
CCOc1ccccc1CNC(=O)c1nnn2cc(C)[nH]c(=O)c12	Pf Dd2 growth 8.9µM
COc1ccc(C2Cn3nnc(C(=O)Nc4cc(C)ccc4F)c3CO2)cc1 (centres undefined)	Pf Dd2 growth 11.2µM
Cc1noc(C)c1C(=O)N1CCC2(CC1)CC(c1ccccc1)C(=O)N(C)C2 (centres undefined)	none
COc1cccc(N2CCN(C(=O)C3CC(=O)N(c4n[nH]c5cccc(F)c45)C3)CC2)c1 (centres undefined)	none
COc1ccc(-c2nnc([C@H]3CCN(CC4CCCCC4)C3)o2)cc1	none
Cc1cccc(N(C)c2ccc3cc(S(=O)(=O)N4CCCC4)ccc3n2)c1	none
CCCc1ccc(S(=O)(=O)N2CCN(C3CCN(CCOC)C3=O)CC2)cc1 (centres undefined)	none
